The text below walks through data of ChEMBL document CHEMBL4513216, “Probing the Open Global Health Chemical Diversity Library for Multistage-Active Starting Points for Next-Generation Antimalarials” (ACS Infect Dis, 2020).

Screen size: about 65,000 compounds; about 2,100 (3.2%) showed an effect of 50% or more. The median lay at about -52%. The entries come from a sample that favours strong results as a whole.

This experiment concerns Plasmodium falciparum. In words: Screen against P. falciparum Asexual Blood Stage (ABS), at 5uM. Type of experiment: functional, Dd2. The conditions noted are these: tested at 5 uM.
As to `CNc1ncccc1CN1CCN2CCN(C)CC2C1` (stereo not drawn), the INHIBITION is reported as -92.1%.

In the case of `O=C(C[C@@H]1COC[C@H]2CN(CC3CC3)C[C@@H]12)NCc1cccnc1`, the INHIBITION was -75.7%. For `CNC(=O)CN1CCO[C@H]2CN(CC3CC3)C[C@H]21` the value was -76.5%. `CC[C@H](N)Cn1nc(-c2cccs2)oc1=O`: the INHIBITION is on record as -186%. For `CN(Cc1cc(Cl)cc2cccnc12)CC1CCN(CCO)CC1` the value was 88.7%. The same measure for `CC(Cc1ccccc1Cl)NC(=O)Nc1cnn(CC(N)=O)c1` (stereo not drawn): -20.1%; for `C/C(=C\c1ccco1)CN(C)C(C)Cc1cc(C)ccn1` (stereo not drawn): -0.191%. Regarding `COc1cccc(CC(C)NC(=O)NCCc2cccnc2)c1` (stereo not drawn), the INHIBITION is listed as -58.4%. As to `Cc1cccc(C)c1Nc1noc2c1CN(C(=O)c1ccnn1C)CC2`, the INHIBITION was determined as 81.7%. With `Cc1cccc(CN2CCC3(CCCN(CC(=O)N(C)C)C3)C2)n1` (stereo not drawn), the INHIBITION was -47.6%. For `COc1ccc(CC(C)Nc2cccc(F)c2)cc1` (stereo not drawn) the value was -65.5%; for `CC(C)CN1CCCC1c1cc[nH]n1` (stereo not drawn), 91%; for `Fc1ccc2[nH]c3c(c2c1)CCN1C(c2ccccn2)N2CCC31CC2` (stereo not drawn), 81.2%.

Consider `CN(C)[C@@H]1CN(C(=O)Cc2cccc(F)c2)[C@@H]2CCCO[C@H]12`, for which the INHIBITION is recorded as 24.8%.

As for `Cc1cc(C)n(C2CN(CC(O)c3cc(F)ccc3F)C2)n1` (stereo not drawn), the INHIBITION stood at 84.7%.

In the case of `N#Cc1ccc(NC2CCN(c3ncccn3)CC2)cc1Cl`, the INHIBITION was found to be -47.7%. Turning to `COc1c(C2SCC(=O)Nc3[nH]ncc32)cc2c(c1OC)OCO2` (stereo not drawn), the INHIBITION is on record as -32.3%. For `COC(=O)N1CC2(CCNCC2)c2cc(Cl)ccc21` the value was 13.1%; for `O=C(Cc1ccsc1)N1C[C@@H]2OCCN(CC3CCCO3)[C@@H]2C1` (stereo partly drawn), -85.3%; for `c1cc(COC[C@]23COC[C@H]2CN(CC2CCC2)C3)ccn1`, -81.5%. For `O=C(c1ccccc1F)N1CC2(CCNCC2)c2cc(Cl)ccc21` the value was 77%; for `CC(C)N1CCCCC1c1cncc(Cl)n1` (stereo not drawn), -50.5%. For `O=C(c1ccc(C2CCCN2)s1)N1CCN2CCC1CC2` (stereo not drawn) the value was -75.7%; for `CC(C)=CCN1C[C@@H]2CC[C@H]1CN(Cc1cc(=O)[nH]c(=O)[nH]1)C2`, 4.88%. Consider `CC(=O)N(c1ccc(C)cc1)c1nc(CN2CCCC(C)C2)cs1` (stereo not drawn), for which the INHIBITION amounted to 83.2%. Regarding `Cc1cccc(NC(=O)c2cccc(OCc3nnnn3C)c2)n1`, the INHIBITION worked out at 80.7%.

Consider `Cc1cc2n(n1)CC(CNC1CCN(Cc3ccccc3C)CC1)CN2` (stereo not drawn), for which the INHIBITION is recorded as 71%. The same measure for `CCC1CN(CC(=O)NCCN(CC)CC)c2ccccc2S1` (stereo not drawn): 76.7%. As to `O=C(NC1CC1)C1CCN(c2cccc(C(F)(F)F)n2)CC1`, the INHIBITION is 79.4%. The same measure for `Cc1ccc(CC(=O)N2CCN(C3CCOC3=O)CC2)cc1` (stereo not drawn): -27.2%. With `Cc1cc(C(=O)N2CCC3(CCN3Cc3ccc(F)cc3)C2)no1` (stereo not drawn), the INHIBITION is reported as 4.88%.

Take `COC(=O)c1ccc(C2SCC(=O)Nc3c2cnn3C2CCCC2)cc1` (stereo not drawn): the INHIBITION is recorded as -86.9%. For `Cc1csc(CN2CCC[C@]3(C[C@@H](Oc4ccccn4)CO3)C2)n1`, the INHIBITION is -213%. The same measure for `O[C@@]1(c2ccccn2)CC[C@H]2CN(Cc3cccc(Cl)c3Cl)C[C@H]21`: 39.6%.

With `CCN(CC)C(CNC(=O)c1c(C)noc1C(C)C)c1ccsc1` (stereo not drawn), the INHIBITION is 78.7%.

Take `CC(C)CN1CCCC2(CCN(c3ccc(C#N)cn3)C2)C1` (stereo not drawn): the INHIBITION is 9.73%. As to `CC(C)c1nc(CN2CCN(C(=O)Cc3ccccc3Cl)CC2)no1`, the INHIBITION is listed as 10.3%. For `c1cncc(CN2CCO[C@H]3[C@H](OCCN4CCCC4)CC[C@@H]32)c1` the value was -68.3%. The same measure for `O=C(CCc1nccs1)N1CCC(C(=O)O)(c2ccccc2)CC1`: -56.3%; for `COc1cc(C2SCC(=O)Nc3ccsc32)cc(OC)c1OC` (stereo not drawn): -0.914%; for `Fc1ccc(COCC2CCN(Cc3ccccn3)CC2)cc1`: 78.8%.

Regarding `Cc1n[nH]c2c1C(c1ccc(Cl)cc1)SCC(=O)N2` (stereo not drawn), the INHIBITION was -12.6%.

For the compound `COCC(=O)N1C[C@@H]2OCCN(Cc3c(C)noc3C)[C@@H]2C1`, the INHIBITION was -93.2%. With `CC(C)N1CCOC(c2ccnc(N(C)C)n2)C1` (stereo not drawn), the INHIBITION is -133%. For `CC1CCN(C[C@H]2CN3CC[C@H]2C[C@@H]3CNC(=O)c2ccco2)CC1` the value was -36.5%; for `CCOC[C@@H]1CCC[C@@]12CN(Cc1cccnc1)CCO2`, -129%. The same measure for `Cc1cc(C2CCCN(CC(=O)Nc3nc4c(s3)CCC4)C2)n[nH]1` (stereo not drawn): 86.9%; for `Cc1ccccc1CN1CCCC1c1cccc(Nc2nccs2)n1` (stereo not drawn): 84.8%.

Take `c1ccn2cc(CN3CCCC(c4ccn[nH]4)C3)nc2c1` (stereo not drawn): the INHIBITION is listed as 89.1%. For `CC(C)(C)c1cc(=O)[nH]c(C2(N)CCCC2)n1` the value was -59.9%; for `NCC1Cc2cccc(-c3ccc(O)c(F)c3)c2O1` (stereo not drawn), 82.9%; for `CC(C)n1cc(C(=O)NC2CN3CCC2CC3)c2ccccc21` (stereo not drawn), -24.9%. In the case of `CO[C@H]1CNC[C@@H]1NC(=O)c1cc(C)nc2c(C)cc(C)cc12`, the INHIBITION was 75.1%. For the compound `Cn1cc(CN2CCC3(CC2)C(=O)Nc2ccccc23)cn1`, the INHIBITION was -74.2%. For `O=C([C@H]1C[C@H]2OCC[C@H]2N(Cc2cccnc2)C1)N1CCCCO1` the value was -141%; for `c1cnc(N2CCCC3(CCN(Cc4ccsc4)C3)C2)nc1` (stereo not drawn), 68.1%; for `Cc1cc(CN2C[C@H]3CCC[C@@]3(COCc3csc(C)n3)C2)no1`, 14.2%. As for `COc1ccccc1CN1CCC(c2nn(CCN)c3nccnc23)C1` (stereo not drawn), the INHIBITION is reported as 75.5%. The same measure for `Cn1cc(CN2C[C@@H]3CCC[C@@H](OCc4cccnc4)[C@@H]3C2)cn1`: -74.7%. As to `CCOCC(O)CN1CCN(C(=O)Cc2cccc(C)c2)CC1` (stereo not drawn), the INHIBITION was 59.6%. The same measure for `c1cnc(N2C[C@H]3CN(CC4CCOC4)C[C@H]3C2)nc1` (stereo partly drawn): -53%.

On to `CC(NCC1CCN(CCO)CC1)c1ccc(Cl)cc1` (stereo not drawn), for which the INHIBITION is listed as 93.9%.

Consider `CCS(=O)(=O)c1nnc([C@@H](N)Cc2ccccc2)o1`, for which the INHIBITION is -131%.

With `O=C(COc1ccc(F)cc1)N1CCCSCC1CN1CCOCC1` (stereo not drawn), the INHIBITION is listed as -80.2%. The same measure for `O=S(=O)(C1CC1)N1CCOC2(CCCN(Cc3ccccn3)C2)C1` (stereo not drawn): -97.5%; for `CC(C)=CCN1C[C@@H]2CC[C@H]1CN(C(=O)Cc1c(C)[nH]c(C)nc1=O)C2`: -28.2%. The same measure for `O=C(c1ccncc1)N1C[C@@H]2OCCN(CCN3CCCC3)[C@@H]2C1`: -29.2%; for `CC(Cc1ccc(Cl)cc1)NC(=O)Nc1cnn(CC(N)=O)c1` (stereo not drawn): 22.5%; for `O=C(Cc1cccs1)N1C[C@@H]2OCCN(CC3CCCO3)[C@@H]2C1` (stereo partly drawn): -87.1%. In the case of `Fc1cnc(N2CCO[C@H]3CN(CC4CCOC4)C[C@H]32)nc1` (stereo partly drawn), the INHIBITION was -57.2%. Take `Cc1nc(Nc2ccc(Cl)cn2)sc1C(=O)NCCCN1CCCCC1`: the INHIBITION is 81.4%. As for `Cc1cc(Br)cnc1NCCN1CCC(N(C)C)CC1`, the INHIBITION stood at 89.1%.

For the compound `Cn1cc(CN2CCN3C[C@H](Oc4cccnc4)C[C@H]3C2)cn1`, the INHIBITION is listed as -50.7%. The same measure for `Cc1ccccc1CC(C)NC(=O)Nc1cnn(CC(N)=O)c1` (stereo not drawn): -23.3%; for `Cc1ccc(N2CCO[C@H]3CN(Cc4ccoc4)C[C@H]32)nn1`: -106%.

For `Cn1cc(CN2CCCC(CCc3c(F)cccc3F)C2)cn1` (stereo not drawn), the INHIBITION was 79.3%. Regarding `CCC(O)Cn1cc(C2=CCN(Cc3cc(O)nc(C)n3)CC2)cn1` (stereo not drawn), the INHIBITION was -24.6%. The same measure for `O=C1N(Cc2ccc(Cl)cc2)CCC12CCCNC2` (stereo not drawn): 85.4%. As for `CN(C)C[C@@H]1CN(C2CCN(c3ccccc3Cl)CC2)C[C@@H]1CO`, the INHIBITION is on record as 74%.

With `CCN(Cc1c(F)cccc1Cl)c1cc(C2CCNCC2)nc(C)n1`, the INHIBITION was 76.4%. As for `c1cnc(N2CCN3C[C@H](Oc4cncnc4)C[C@H]3C2)nc1`, the INHIBITION is given as -102%.

On to `O=C(NC1CCC1)[C@@H]1C[C@@H]2CCN(Cc3ccncc3)C[C@H]2O1`, for which the INHIBITION is recorded as -70.1%. Take `Cn1nc(C2CC2)c2c1NC(=O)CC2c1cc(CN2CCCC2)cs1` (stereo not drawn): the INHIBITION is on record as 81.9%.

For `O=C1NC[C@H]2CN(C3CCOCC3)CCN12`, the INHIBITION is -118%. For `Cc1nc(CC(=O)N2CCN(C)CC2c2ccccc2)cs1` (stereo not drawn) the value was -76.9%; for `O=C(Nc1cccnc1)[C@@H]1COC[C@H]2CN(C3CCCC3)C[C@H]21`, -20.2%. For `COCCNC(=O)[C@H]1CN2CCC1C[C@@H]2Cn1cc(C(C)(C)C)nn1` (stereo partly drawn) the value was -65.8%. As to `Nc1ncccc1CN1C[C@H]2OC(=O)N(Cc3ccccn3)[C@H]2C1`, the INHIBITION is reported as -117%.

For `Cc1cccc(CO[C@@H]2CC[C@H]3[C@H]2OCCN3Cc2nccs2)n1`, the INHIBITION was -43.3%.

`CCc1noc(C(C)N2CCN(CC)CC2)n1` (stereo not drawn): the INHIBITION is on record as -70%. Consider `CC1=NOC2(CCN(Cc3c[nH]c4ccccc34)CC2)C1`, for which the INHIBITION is reported as -17.9%. As for `O=C(COc1coc(CN2CCCC2)cc1=O)Nc1cc(Cl)ccc1Cl`, the INHIBITION was determined as 80.6%. For `CSc1nccc(N2CCC3(CCCN(CC4CC4)C3)C2)n1` (stereo not drawn) the value was -48.7%; for `NC(=O)CC1CC2(CCNCC2)c2cc(F)ccc21` (stereo not drawn), -82.7%. The same measure for `CC(NC1(CNS(=O)(=O)N(C)C)CCCC1)c1ccccc1` (stereo not drawn): 78.7%; for `COCCN1CCN(c2ccc(C)nn2)Cc2ccc(C)nc21`: -54.8%; for `Fc1cnc(N2CC3(CCN(Cc4ccsc4)C3)C2)nc1`: 3.41%. For the compound `O=C1[C@H]2CN(Cc3ccoc3)C[C@@H]2CCN1Cc1cccnc1`, the INHIBITION is on record as -121%.
